Whole data set: some 68,000 sequences, median “fluorescence intensity (a.u.)” near 9,100, cut for the highest 2% near 16,000. This is one part of a sample in which the highest values are shown more often than they occur.
target: OsWRKY34 (Oryza sativa, UniProt Q0JBA9 1-250); experiment: protein-binding microarray (RPBM); PBS, 2% BSA, 51.3 ng/ul salmon testes DNA, 50 uM zinc acetate, 200 nM TF, 25 C, 1 h; high values mean tight binding; details: protein: recombinant; tags: N-terminal polyhistidine and DsRed monomer fusion (pET32a); label: CyDye5-dUTP incorporated in the synthesized complementary strand; 3' TTTTT single-stranded linker to array surface; dsDNA, one strand shown
Method in brief: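 The binding signal is fluorescence intensity per array feature (arbitrary units). Readings came from an Axon 4000B scanner after a washed, 2% BSA-blocked, double-stranded custom Agilent array had been incubated for 1 h at 25 °C with 200 nM protein and 50 µM zinc acetate. The protein was a Ni–NTA-purified transcription factor fused N-terminally to polyhistidine and DsRed, expressed in E. coli BL21-CodonPlus.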

Sequence of OsWRKY34 (Q0JBA9 entry or part of it): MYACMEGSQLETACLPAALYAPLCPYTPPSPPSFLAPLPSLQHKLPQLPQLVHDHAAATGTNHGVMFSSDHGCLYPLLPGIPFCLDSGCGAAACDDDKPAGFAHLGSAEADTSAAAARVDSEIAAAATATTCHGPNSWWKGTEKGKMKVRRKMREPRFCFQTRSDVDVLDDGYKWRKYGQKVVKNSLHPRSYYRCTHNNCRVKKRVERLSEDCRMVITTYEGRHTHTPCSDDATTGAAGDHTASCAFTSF

Going from “CCACCACCACCACGCCACGGCAGCCGCACCGCACCGCACCCGGAGTCACCTAGTGCAG” to “CACACCTCGCCTCCTCCTCGGCTTGGATCTCGCCGCATCACGGAGTCACCTAGTGCAG”, the binding signal falls from 8390 fluorescence intensity (a.u.) to 8210 fluorescence intensity (a.u.).

Compared with “AACGGTACCATCACCATCATTTATCATGGGCACAACTTGCCGGAGTCACCTAGTGCAG”, “CCTTCGTCGACCCTCCGCCGCCGCCGCCGCCGCCGCCGACCGGAGTCACCTAGTGCAG” is lower in binding signal: 8810 fluorescence intensity (a.u.) for the first, 8660 fluorescence intensity (a.u.) for the second.

First: CAACATACAGGGAGTTTTTACCGGCCGCCCTCTACTCTCACGGAGTCACCTAGTGCAG
Second: GAGTTAGCCATGGCCTGTCAATTACTGGAACTCTGTTGTACGGAGTCACCTAGTGCAG
The binding signal of the first is higher: 9800 fluorescence intensity (a.u.) for the first, 8220 fluorescence intensity (a.u.) for the second.

Compared with “GTTGCTTTTGCTGGAGTAGTACTTCTATTTATCTTCAAACCGGAGTCACCTAGTGCAG”, “CTCAGTCGACCAATCGTTGATCGCCACGTCGGCTGTTCTTCGGAGTCACCTAGTGCAG” is lower in binding signal: 9100 fluorescence intensity (a.u.) for the first, 8350 fluorescence intensity (a.u.) for the second.

Going from “TTCGTGGTTTCGTTCAGCTTGATTTCGCTTGACACATCGACGGAGTCACCTAGTGCAG” to “CTGTAGTTGCCTTTGTTGGTCTTGGTTTTGCTGTTCTGGTCGGAGTCACCTAGTGCAG”, the binding signal rises from 9110 fluorescence intensity (a.u.) to 9910 fluorescence intensity (a.u.).

Going from “TTTTTTCTTTTTTTTTTTGTTTTTTCTCGCCTTTTTTTCCCGGAGTCACCTAGTGCAG” to “CATTTTCTTGGTTTGGTCTTTTTTATTGTTGGGTGTGTTTCGGAGTCACCTAGTGCAG”, the binding signal rises from 11900 fluorescence intensity (a.u.) to 15500 fluorescence intensity (a.u.).

Compared with “TTTTCGCATGTTTCTTTTCTTTTTTTTTCTTTTCTTTTCCCGGAGTCACCTAGTGCAG”, “TGTTTTTTCCTTTTTTTTTCTTTTCTTTTTCTCTCTTCCCCGGAGTCACCTAGTGCAG” is lower in binding signal: 16600 fluorescence intensity (a.u.) for the first, 8200 fluorescence intensity (a.u.) for the second.

First: ATCTGTTCGTGGGTTGCTTGCTCAGTCGACCAATCGTTGACGGAGTCACCTAGTGCAG
Second: GGGCTTGCGATCGTGTTGTGTTGGGTTGGGTCTTGGGTTTCGGAGTCACCTAGTGCAG
The binding signal of the first is lower: 19200 fluorescence intensity (a.u.) for the first, 29400 fluorescence intensity (a.u.) for the second.

Going from “GGAGGGTCTGTTTTCTTGTGTGCGAGCCTTGCTAGTTGCTCGGAGTCACCTAGTGCAG” to “TGGTCTTGCCTCTCGCTTAGCCTTTTTGTTGCCTTGTGCTCGGAGTCACCTAGTGCAG”, the binding signal falls from 16500 fluorescence intensity (a.u.) to 12300 fluorescence intensity (a.u.).

Going from “CTGGTCAGTTGGTCTTGTGTTTTGGGCTTTTTCGGCCCGTCGGAGTCACCTAGTGCAG” to “TCTGACACCTATCTCTCCTGGATTCTCCATGCTTTCTTTCCGGAGTCACCTAGTGCAG”, the binding signal falls from 12200 fluorescence intensity (a.u.) to 10300 fluorescence intensity (a.u.).

Compared with “TTTTCTCACCACTCTCTCTTTCGTGTTCTCTCTCTCTTGTCGGAGTCACCTAGTGCAG”, “CATCCTCCTTCCGGAACCTTCTAGAAGGTTCTCCTCGTACCGGAGTCACCTAGTGCAG” is lower in binding signal: 12500 fluorescence intensity (a.u.) for the first, 8530 fluorescence intensity (a.u.) for the second.

First: ATGTATTGGTGTTATGCCTTCTGTTTATTTTATTTGCTCCCGGAGTCACCTAGTGCAG
Second: AAATCTGTAGCCCGCTGCTTTTCTCTCTCCTTATTTATCTCGGAGTCACCTAGTGCAG
The binding signal of the first is lower: 8730 fluorescence intensity (a.u.) for the first, 11200 fluorescence intensity (a.u.) for the second.

First: CCAATATCACGTTGTCCTAGCTCTGCCAACGACTTCATCTCGGAGTCACCTAGTGCAG
Second: TTCTCTCCCTCCCGGCCGCCGCCCCGCCCCGCCCATCTTGCGGAGTCACCTAGTGCAG
The binding signal of the first is lower: 8320 fluorescence intensity (a.u.) for the first, 9110 fluorescence intensity (a.u.) for the second.

Going from “TTTGTTGGTTGGTTTGACCCTTCCTAATCCTACCTTTGGTCGGAGTCACCTAGTGCAG” to “CACGTACGCCGCCGTGTCTCATCACGAGCTCGATCGTTTCCGGAGTCACCTAGTGCAG”, the binding signal rises from 8160 fluorescence intensity (a.u.) to 8240 fluorescence intensity (a.u.).

Compared with “TCCTCTGGCTTTCTTTTCCCATTTCGTCTCTTGTTTGTTTCGGAGTCACCTAGTGCAG”, “GATTTGTATTGGTTTTAATAGTAGGGGAATTTCTATACCTCGGAGTCACCTAGTGCAG” is lower in binding signal: 9160 fluorescence intensity (a.u.) for the first, 8140 fluorescence intensity (a.u.) for the second.

Compared with “GTTGGGTGGGTTTCCCGTCTCCTTCCGATTGCTGAGTAGCCGGAGTCACCTAGTGCAG”, “GTGGGTTTCTAGCATCATAGGGGTATTGTAGTAACTTCCTCGGAGTCACCTAGTGCAG” is lower in binding signal: 19100 fluorescence intensity (a.u.) for the first, 17400 fluorescence intensity (a.u.) for the second.

Compared with “ACACCATGTTTCCACATTGCATTTCCTTCTGTTTTTTCTTCGGAGTCACCTAGTGCAG”, “GTGGAGTTGCTTTCTCCTCCTCCTTGTTTGGGTTGGGTGCCGGAGTCACCTAGTGCAG” is lower in binding signal: 17600 fluorescence intensity (a.u.) for the first, 11900 fluorescence intensity (a.u.) for the second.

Compared with “ATATTTCCTGTTTGCTCTGTGTTTTCTTCCACCTTCCATTCGGAGTCACCTAGTGCAG”, “GTGGGTTTTTTTTTTTGGTTTGTTTCTTCCTCTGGCCATTCGGAGTCACCTAGTGCAG” is higher in binding signal: 9830 fluorescence intensity (a.u.) for the first, 19800 fluorescence intensity (a.u.) for the second.

Compared with “GGGTATTGTAGTAACTTCCTGTGCACCATCGGGGTTAAGACGGAGTCACCTAGTGCAG”, “CGTGGGTAATTTGGTTCCTCTTCTTTTTTTGGCTTCCTTTCGGAGTCACCTAGTGCAG” is lower in binding signal: 10500 fluorescence intensity (a.u.) for the first, 8440 fluorescence intensity (a.u.) for the second.

Going from “AAAGGTGAGTAGTGGTTTCTGGGTTGCGTCTCCCTTTTTCCGGAGTCACCTAGTGCAG” to “TTCTCTGTTTCTTCTGCCTTCACCACCTGCTCCACATTTTCGGAGTCACCTAGTGCAG”, the binding signal falls from 12600 fluorescence intensity (a.u.) to 10900 fluorescence intensity (a.u.).

Compared with “ATTTTGATTAGTGCGTTTGATTAGTGGTGTTTATTATGTCCGGAGTCACCTAGTGCAG”, “TTCTGAACCGTGTTAAAATGCTACAAAATTTTCCCTTTTTCGGAGTCACCTAGTGCAG” is lower in binding signal: 9410 fluorescence intensity (a.u.) for the first, 8570 fluorescence intensity (a.u.) for the second.

Source: paper PMC7819943, “Rice protein-binding microarrays: a tool to detect cis-acting elements near promoter regions in rice”
